# Assay outcomes from PubChem.
# Shown are actives, neighbours in structure and some others; about 10% of the full set was active somewhere.
# Lamin A splicing = changes lamin A minigene splicing in HeLa cells | Potency, µM (doses to about 46.1 µM), inactives show at the highest dose ratio change, negative = inhibition, usual class: inhibitors | actives 0.01% (n = 200,000) | HeLa LMNA splicing GFP/RFP minigene ratio, 48 h; active means well fitted inhibition curve with a large enough effect in the signal ratio, with a control signal flat, not every such curve was filed as active; inconclusive means small, poorly fitted or top-dose-only effect, or effect the other way, or a change in a side signal; the % refers to the signal ratio; further: potency means the concentration at half of the fitted maximal effect
#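 S3 HeLa stable clones carrying a lamin A-EGFP splicing minigene plus DsRed2 were seeded at 600 cells/well in Opti-MEM with 2% FBS, pin-dosed and incubated 48 h at 37°C. Acumen cytometry (488 nm) gave the GFP/RFP total-intensity ratio.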
# KinaseGlo FLuc = Kinase-Glo luciferase inhibition (counter-screen); actives 0.28% (n = 200,000); Potency, µM (top dose mostly 38.3 µM), inactives show at the top dose activity change, negative = inhibition, hits mostly inhibitors; Q27757; Kinase-Glo luciferase, ATP luminescence, 8 min; AID 1379; active means well fitted inhibition curve with a large enough effect; inconclusive means small, poorly fitted or top-dose-only effect; further: potency means the concentration at half of the fitted maximal effect; nearly all actives have a fitted effect of over 60% in size
#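 Kinase-Glo luciferase light output from ATP and luciferin was measured with 10 uM ATP, within the enzyme's linear range. Buffer: 50 mM imidazole pH 7.2, 50 mM KCl, 7 mM MgCl2, 0.01% Tween 20, 0.05% BSA; luminescence read after 8 min at ambient temperature.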
# ALDH1A1 block = ALDH1A1 (human) enzyme inhibition | actives 7.3% (n = 220,000) | P00352 | Potency, µM (series often up to 75.3 µM), inactives show at the top dose activity, negative = inhibition, hits mostly inhibitors | Purified ALDH1A1, NADH fluorescence, propionaldehyde substrate | AID 1030;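 further: potency means the concentration at half of the fitted maximal effect; plate controls were no enzyme wells and a reference inhibitor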
# PNC assembly inh = blocks assembly of the perinucleolar compartment | activity change (PNC), negative = inhibition, % at 10 µM | actives 3.1% (n = 140,000) | AID 2417 | PC3M PTB-GFP, PNC prevalence imaging, 16 h; active compounds read low;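 active means readout at or below -70, meaning at least 70% loss of cells showing the perinucleolar compartment, a nuclear body marking cancer cells; inconclusive means readout between -30 and a set limit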;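 further: plate controls were DMSO wells for no effect and camptothecin positive control wells for full effect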
#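 PC3M cells stably expressing PTB-GFP, 750–1000 cells/well, treated 16 h at 37 °C with compound (23 nl of library stock), in duplicate. After paraformaldehyde fixation and Hoechst stain, imaged at 20x; PNC prevalence scored by image analysis.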
# HPGD block = inhibitors of human 15-hydroxyprostaglandin dehydrogenase (HPGD). purified HPGD, NADH fluorescence kinetic, PGE2 substrate. Potency, µM, inactives show at the highest dose activity change, negative = inhibition, usual class: inhibitors. actives 4.3% (n = 150,000). AID 894; further: potency means the concentration at half of the fitted maximal effect
# Target sequence (P15428 whole entry, looked up): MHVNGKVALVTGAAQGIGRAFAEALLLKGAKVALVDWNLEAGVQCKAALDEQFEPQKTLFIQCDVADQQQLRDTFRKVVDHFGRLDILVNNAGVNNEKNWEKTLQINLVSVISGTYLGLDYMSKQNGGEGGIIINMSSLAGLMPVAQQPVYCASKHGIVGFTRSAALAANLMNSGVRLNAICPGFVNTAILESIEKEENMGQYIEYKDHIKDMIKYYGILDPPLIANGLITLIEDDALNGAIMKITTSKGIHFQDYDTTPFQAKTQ
#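 20 nM HPGD preincubated 15 min at room temperature with compound in 50 mM Tris-HCl pH 8, 0.01% Tween 20. Started with 1 mM NAD+ and 30 uM prostaglandin E2; NADH fluorescence (360/450 nm) read 5 times over 30-s intervals, last minus first.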
# Active calls of the source: *; ? = inconclusive; . = no result given; [ ] = another dose, or the depositor's remark. Unless noted, the call rests on the fitted dose curve; in most records, active means well fitted inhibition curve with a large enough effect (not every such curve was filed as active); inconclusive means small, poorly fitted or top-dose-only effect, or another doubt; inactive means no such curve, though single readings can be large or run the other way. Unless noted, on the % scale 0 is the no-effect control and ±100 the full control effect.
SMILES,Lamin A splicing,KinaseGlo FLuc,ALDH1A1 block,PNC assembly inh,HPGD block
O=C(c1cccc(F)c1)N1CCC2(CCCN(c3ncccn3)C2)CC1,.,-1%,5%,.,-16%
COCCCNC(=O)Cn1c(=O)n(CC(=O)NCCc2ccc(OC)c(OC)c2)c(=O)c2sccc21,.,-2%,-13%,.,.
Nc1nc2ncc(=O)[nH]c2c(=O)[nH]1,3%,-5%,?,.,?
CCOC(=O)c1noc2ncn(CC(=O)Nc3ccc(C)c(F)c3)c(=O)c12,5%[46 µM],.,.,.,.
CC1CCN(C(=O)CN2C(=O)c3cccc4cccc(c34)C2=O)CC1,6%[46 µM],-3%,?,.,.
S=C(Nc1cccc(Cl)c1Cl)Nn1cnnc1,-5%,0%,2.8µM*,18,25µM*
COC(=O)C1(Cc2ccccc2)C=C2C(=C(c3ccccc3)C(=O)C2C)CN1 (centres undefined),.,-2%,25µM*,.,10µM*
O=C(COc1ccccc1)Nc1ccc(S(=O)(=O)N2CCCC2)cc1,4%,-1%,-6%,-25,-7%
CCCC(C(=O)NC1CCCC1)N(Cc1ccc2c(c1)OCO2)C(=O)c1snc(C(N)=O)c1N (centres undefined),-1%,-2%,13µM*,0,-16%
Cn1c(SCC(=O)c2ccccc2)nnc1-c1cccnc1,9%,-4%,?,?,-11%
O=C(OC1CCOC1=O)c1ccc(S(=O)(=O)N2CCCCCC2)cc1 (centres undefined),-2%,-2%,?,25,16µM*
CCOc1c(Br)cc(/C=C2/SC(=O)N(CC(=O)N3CCCC3)C2=O)cc1OC,-3%,4%,2%,18,-21%
c1ccc(-c2nnc3n2CCCC3)cc1,3%,-5%,2%,?,14µM*
CC(=O)C1=C(c2ccc(Cl)cc2)N(C(C)=O)n2c(nnc2C2CCCCC2)S1,-22%[46 µM],.,.,.,.
CCOC(=O)c1ccccc1NC(=O)CSc1nccn1C,-10%,2%,-11%,-100*,-10%
Cc1ccc(S(=O)(=O)CC(=O)N(C)C)cc1,-9%,0%,5%,-100*,-5%
CCCCCCCCCCS(=O)(=O)N/N=C/c1ccccc1OC,?,1%,?,-7,-15%
CCn1cc(C(=O)OCC(=O)c2cc(C)n(-c3ccccc3)c2C)c(=O)c2ccc(C)nc21,-2%,-2%,-1%,52,-12%
CC(=O)N1CCC2(CC1)CCN(c1ccc(-c3ccccc3)cc1)CC2,.,-6%,?,.,?
Cc1ccc(N2C(=O)CC(N3CCN(C)CC3)C2=O)cc1 (centres undefined),-7%,0%,0%,-100*,-11%
COc1cccc(-c2oc3ccccc3c(=O)c2O)c1,.,-5%,-11%,.,?
Nc1c2ccccc2nc2c(O)cccc12,-3%,2%[17.1 µM],0%[20.9 µM],.,-6%
Cc1cccc(NC(=O)CSc2nnc(-c3ccco3)c(-c3ccco3)n2)c1,24%[46 µM],-1%,7.9µM*,.,.
CCOC(=O)c1cc(NC(=O)Nc2ccc(OC)c(OC)c2)c(C)nc1C,-6%,1%,-4%,-102*,-1%
CCCc1nc2c(nnn2Cc2ccccc2F)c(=O)[nH]1,-2%,0%,-51%,-4,28µM*
SMILES,Lamin A splicing,KinaseGlo FLuc,ALDH1A1 block,PNC assembly inh,HPGD block
CCS(=O)(=O)c1ccc2oc(Nc3cc(C)cc(C)c3)nc2c1,?,0%,?,118,-27%
Cc1ccc(Cn2c(SCC(C)C)nc3c2c(=O)n(C)c(=O)n3C)cc1,9%,-5%,2µM*,?,-25%
COc1ccc(-c2nc(-c3ccccc3)c(NC(C)C)o2)cc1,.,-1%,9%,.,-10%
O=C(Nc1cccc(NC(=O)C2CC3CCCC(C2)C3=O)n1)C1CC2CCCC(C1)C2=O (centres undefined),-13%,4%,-10%,?,7%
CCCCN(C(=O)CSc1nncn1-c1ccccc1OC)c1c(N)n(Cc2ccccc2)c(=O)[nH]c1=O,-7%[46 µM],-3%,2.2µM*,.,.
CCOC(=O)N1CCN(S(=O)(=O)c2ccc(Br)s2)CC1,-7%,0%,1%,-90*,-1%
O=C(NC(=S)Nc1ccc(F)cc1)c1ccc2c(c1)OCCO2,.,-4%,13µM*,.,.
CCOC(=O)c1cccc(NC(=O)NC2COc3ccccc3C2)c1 (centres undefined),3%[46 µM],.,.,.,.
CCC(=O)NC(=S)Nc1ccccc1C(=O)OC,-10%,-3%,-5%,4,-3%
O=C(CSc1n[nH]c(-c2ccccc2)n1)Nc1ncccn1,8%[46 µM],-1%,1%,.,.
CCOC(=O)c1c(NC(=O)c2noc3c2CCCC3)sc(C)c1C,-1%,-1%,22µM*,1,?
O=C(C1CCCN(Cc2cccnc2)C1)N1CCCCC1 (centres undefined),16%,.,5µM*,-82*,.
Cc1cccc(-n2ncc3c(N4CCC(C)CC4)ncnc32)c1,-11%,11%,14µM*,26,28µM*
C=CCSC1=N/C(=C\c2cc(OCC)c(OC(C)=O)c([N+](=O)[O-])c2)C(=O)S1,8%,?,0%,-116*,6.3µM*
CC(=O)N(Cc1ccccc1)c1ccc(C(=O)O)cc1,-1%,-6%,11%,-85*,-3%
O=C(O)C1CC(C2CCCCN2)CN2CCCCC12 (centres undefined),-4%,-1%,5%,.,-1%
O=C(O)c1ccc(NC(=S)NC(=O)c2ccc(-c3ccccc3)cc2)cc1,.,-2%,8.9µM*,.,.
C[N+]1(C)CCC[C@H]1C(=O)[O-],-10%,3%[17.1 µM],6%[20.9 µM],.,6%
CCCSCCCNC(=O)Cn1c(-c2cccs2)cc2ccccc21,5%[46 µM],.,.,.,.
O=C(C[n+]1ccccc1)Nc1ccccc1Br,.,-2%,1.8µM*,.,.
CC(C)(C)NC(=O)CN(Cc1cccs1)C(=O)CN1C(=O)C(=O)c2ccccc21,.,4%,0.028µM*,.,.
S=C(NNc1cccc(Cl)c1)NC1CCCCC1,?,-1%,25µM*,.,.
CN(C)c1ccc(C(=O)c2ccccc2)cc1,-6%,-7%,-11%,10,?
O=C(c1ccc(NS(=O)(=O)c2cccs2)cc1)N1CCCCC1,?,-2%,?,?,11µM*
COc1cccc(NC(=O)C2CCCN(S(=O)(=O)c3cn(C(C)C)cn3)C2)c1 (centres undefined),21%[46 µM],.,.,.,.
CN(C)/C=N/c1sc2c(c1C#N)CCC2,5%,-6%,10µM*,-30,25µM*
O=C1CC(N2CCN(c3cccc(C(F)(F)F)c3)CC2)C(=O)N1c1ccc(F)cc1 (centres undefined),2%,1%,-3%,-21,-23%
Oc1ccccc1/C=N/NC(=S)NC1CC2C=CC1C2 (centres undefined),?,.,25µM*,.,.
O=C1c2ccccc2-c2nnc(-c3ccccc3)cc21,1%[0.0737 µM],7.9µM*,-6%,41,-4%
